PubChem BioAssay (NCATS)
Inconclusive results are not listed. Values without a mark were called inactive. Calls of active or inactive are those of the source. Calls follow the shape of the dose curve; as a rule, active = well fitted inhibition curve with a large enough effect; inconclusive = small, poorly fitted or top-dose-only effect; inactive = no such curve, though single readings can be large or run the other way.

Experiment: Primary fluorescence-based thiol-reactive (MSTI) qHTS assay for identification of artifact compounds. (AID 1845221); also: nearly all actives have a fitted effect of over 65% in size;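 as to activity change, negative = thiol reactive: thiol-reactive compounds lower the probe fluorescence signal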
Details: MSTI thiol-reactivity probe, 1 h; series mostly up to 53.8 µM; activity change, negative = thiol reactive: at the top concentration
How it was run: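 Curve-fitted percent inhibition (4-parameter Hill) derived from fluorescence, Ex 525/Em 598 nm, scaled with Acetyl-MSTI and MSTI; 1 h incubation at room temperature.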
Potency is read from the fitted curve at half-maximal effect.

Row | Compound | Potency | activity change, negative = thiol reactive
1 | CC[C@H](NC(=O)c1c(O)c(-c2ccccc2)nc2ccccc12)c1ccccc1 | 2.67 µM (active) | –
2 | C[C@@H]1O[C@@H](O[C@@H]2[C@@H](O)[C@H](O[C@@H]3[C@@H](O)[C@@H](O)[C@H](O[C@H]4[C@H](OC(=O)[C@]56CCC(C)(C)C[C@H]5C5=CCC7[C@@]8(C)C[C@H](O)[C@H](O[C@@H]9O[C@H](C(=O)O)[C@@H](O)[C@H](O)[C@H]9O)[C@@](C)(CO)C8[C@H](O)C[C@@]7(C)[C@]5(C)C[C@H]6O)O[C@@H](CO)[C@@H]4O)O[C@H]3C)OC[C@H]2O)[C@H](O)[C@H](O)[C@H]1O (some centres undefined) | – | 382% [at 11.5 µM]
3 | Cc1ccc(-c2c(-c3nn(C)c4ncnc(N5CC[C@H](N6CCCCC6)C5)c34)cnn2C)cc1 | – | 27.3%
4 | CC1(C)CC[C@]2(C(=O)O)CC[C@]3(C)C(=CCC4[C@@]5(C)C[C@@H](O)[C@H](O)[C@@](C)(CO)C5[C@H](O)C[C@]43C)[C@@H]2C1 (some centres undefined) | – | 56.2% [at 25.6 µM]
5 | COc1cccc(OC)c1-c1nc(C(=O)N[C@@H](CC(C)C)C(=O)O)cn1-c1ccnc2cc(Cl)ccc12 | – | 79.2%
6 | CC12CC(c3ccoc3)OC(=O)C1CCC1(C)C2CCC(O)C1(C)O (centres undefined) | 16.5 µM (active) | –
7 | C[C@@H]1CC[C@]2(C(=O)O[C@@H]3O[C@H](CO[C@@H]4O[C@H](CO)[C@@H](O)[C@H](O)[C@H]4O)[C@@H](O)[C@H](O)[C@H]3O)CC[C@]3(C)C(=CCC4[C@@]5(C)CC[C@H](O)[C@](C)(C(=O)O)C5CC[C@]43C)[C@@H]2[C@]1(C)O (some centres undefined) | – | 22.8% [at 11.5 µM]
8 | COc1cc(/C=C/C(=O)O[C@H]2[C@H](O)[C@@H](CO)O[C@@]2(CO)O[C@H]2O[C@H](CO)[C@@H](O)[C@H](O)[C@H]2O)cc(OC)c1O | – | -0.91% [at 25.6 µM]
9 | CC12CC34CC(O)C5C(CO)(CO)CC(=O)CC5(C)C3CC1C2C4 (centres undefined) | – | 101%
10 | CC(=O)OCC1OC(O[C@H]2CC[C@@]3(C)C(CC[C@]4(C)C3CC=C3[C@@H]5CC(C)(C)CC[C@]5(C(=O)O)CC[C@]34C)[C@]2(C)CO)C(O)C(O)C1OC1OC(C)C(O)C(OC2OCC(O)C(O)C2O)C1O (some centres undefined) | – | 307% [at 11.5 µM]
11 | COc1cccc(Cn2ncc3c4sc(S(C)=O)cc4n(C)c3c2=O)c1 (centres undefined) | – | 144%
12 | CCCNCCOc1ccc(NC(=O)c2c[nH]c3c2C(=O)CCC3)cc1F | – | 80.3%
13 | C/C=C(/C)C(=O)OC1C2OC2C2(CO2)C2C3OC(=O)C(C)C3CCC12C (centres undefined) | – | 16.6%
14 | CC(=O)OC1CCC2(C)C(CCC3(C)C2CC=C2C4CC(C)(C)CCC4(C)CCC23C)C1(C)C(=O)O (centres undefined) | – | 12.5% [at 25.6 µM]
15 | COc1cnc(-c2ccc(Cn3c(CC(C)(C)C(=O)O)c(SC(C)(C)C)c4cc(OC[C@@H]5Cc6ccccc6N5C(C)=O)ccc43)cc2)nc1 | – | 85.4%
16 | C=C(C)[C@@H]1CC[C@]2(C(=O)O)CC[C@]3(C)[C@H](CCC4[C@@]5(C)CCC(=O)C(C)(C)C5C(O)C[C@]43C)C12 (some centres undefined) | – | 38% [at 25.6 µM]
17 | CC1=C2C[C@H]3OC(=O)[C@H](O)[C@@]4(O)[C@@H](C)[C@@H](O)[C@H](O)C([C@@]2(C)[C@H](O)[C@@H](O)C1)[C@@]34C (some centres undefined) | – | -12.8%
18 | C=CC(C)(O)CC/C=C(\C)C(=O)O[C@@H]1[C@@H](O)[C@H](OC(C)(C=C)CC/C=C(\C)C(=O)O)O[C@H](CO)[C@H]1OC(=O)/C(C)=C/CCC(C)(O)C=C (some centres undefined) | – | 69.4% [at 25.6 µM]
19 | NC[C@H]1CCC[C@@H](CNC(=O)[C@@H](Cc2c[nH]c3ccccc23)NC(=O)N2CCC3(C=Cc4ccccc43)CC2)C1 | – | 33.7%
20 | CCC(C)/C=C(C)/C=C/C1=CC2=C(Cl)C(=O)C(C)(OC(C)=O)C(=O)C2=CN1C(CC(=O)O)C(=O)O (centres undefined) | 0.733 µM (active) | –
21 | CC1=CCC[C@@H]2[C@](CCc3ccoc3)(C(=O)O)[C@H](C)CC[C@@]12C | – | 57.4%
22 | C=C1C(O)C(O)C2(CC3C(C)=CCC4C(C)(C(=O)O)CCCC34C)OC2C1O (centres undefined) | 5.21 µM (active) | –
23 | CCC(C)C(=O)OC[C@H]1O[C@H](O[C@H]2O[C@H](CO)[C@@H](O)[C@H](O)[C@H]2O)[C@H](O)[C@@H](O)[C@@H]1O (some centres undefined) | – | -12.5% [at 25.6 µM]
24 | C=CCC1=C[C@]2(OC)[C@H](C)[C@@H](c3ccc(OC)c(OC)c3)O[C@]2(OC)CC1=O | – | 23.3%
